From PubChem
Rac1 wt GTP bind = modulators of human Rac1 wildtype GTP binding. P63000. GST-Rac1 beads, fluorescent GTP binding, flow cytometry; actives lie on both sides; 0 = cold GTP competed, 100 = untreated. GTP binding activity (% of control), % at 10 µM. 0.27% of 190,000 active. AID 757;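 active = GTP binding activity at least 20 points away from the 100% control level, either lower or higher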
Rab7 wt GTP bind = alters GTP binding to wildtype dog Rab7. GST-Rab7 beads, fluorescent GTP binding, flow cytometry; actives lie on both sides; untreated = 100%, excess cold GTP = 0%. GTP binding activity (percent of control), % at 10 µM. 0.055% of 190,000 active. AID 758;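 active = fluorescent GTP binding to Rab7 beads changed by at least 20 points from the 100% baseline, either direction, mostly lower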;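 note: median green fluorescence of bound Bodipy-FL-GTP per Rab7 bead population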
Rab2A wt mod = changes GTP binding to wildtype dog Rab2A, up or down | 0.19% of 190,000 active | GTP binding activity, % at 10 µM | GST-Rab2 wt beads, Bodipy-GTP binding, flow cytometry | P61105 | AID 760;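 active = GTP binding activity at least 20 points away from 100%, either lowered or raised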
Rac1 mut GTP = human Rac1 activated mutant GTP binding change | P63000 | GST-Rac1 activated beads, fluorescent GTP binding, flow cytometry; actives lie on both sides; 100% means binding = to untreated wells | percent activity (GTP binding), % at 10 µM | 0.11% of 190,000 active | AID 764;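 active = GTP binding at least 20 percentage points away from the 100% baseline, in either direction, so actives lie on both sides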
HRas wt GTP = human HRas wildtype GTP binding, change in either direction; P01112; GST-Ras wt beads, Bodipy-FL-GTP binding, flow cytometry; actives lie on both sides; GTP binding activity, % at 10 µM; 0.14% of 190,000 active; AID 759;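 active = GTP binding activity at least 20% away from the 100% baseline, either lowered as inhibitor or raised as activator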
Target sequence (P01112 whole entry, looked up): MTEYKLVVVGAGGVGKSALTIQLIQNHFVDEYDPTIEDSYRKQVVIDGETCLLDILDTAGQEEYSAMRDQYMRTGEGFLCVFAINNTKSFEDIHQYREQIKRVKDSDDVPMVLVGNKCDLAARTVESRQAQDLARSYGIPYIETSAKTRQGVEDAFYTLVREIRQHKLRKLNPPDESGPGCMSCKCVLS
Cdc42 wt GTP = changes GTP binding to wildtype human Cdc42. P60953. AID 761. percent activity (GTP binding), % at 10 µM. 0.2% of 190,000 active. GST-Cdc42 beads, Bodipy-GTP binding, flow cytometry; actives lie on both sides;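 active = percent activity GTP binding at least 20 points away from the 100% baseline, either down as inhibitor or up as activator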;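 note: median bead fluorescence of bound Bodipy-FL-GTP at 100 nM; below 100% means less GTP binding so inhibitor and above means activator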
Target sequence (P60953 whole entry, looked up): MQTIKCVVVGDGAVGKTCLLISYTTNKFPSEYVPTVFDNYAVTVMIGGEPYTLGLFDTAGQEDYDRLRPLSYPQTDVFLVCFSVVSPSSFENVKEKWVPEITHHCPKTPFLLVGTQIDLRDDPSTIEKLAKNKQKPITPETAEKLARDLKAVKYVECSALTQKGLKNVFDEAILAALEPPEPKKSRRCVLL
Numbers stand for hits; - = inactive; [ ] = another dose, or the depositor's remark. Sampled rows, rich in hits. Any-hit rate of the full collection: about 0.38%.

SMILES	Rac1 wt GTP bind	Rab7 wt GTP bind	Rab2A wt mod	Rac1 mut GTP	HRas wt GTP	Cdc42 wt GTP
O=C(Cn1cnc2c(nnn2Cc2ccccc2F)c1=O)NCC1CCCO1 (centres undefined)	120.0[activator]	-	126.0[activator]	-	-	-
CCOc1ccc2c(c1)c(N=Nc1cccc(C(=O)O)c1)c(O)n2C	-	-	-	-	-	-
COCCn1c(N)c(C(=O)Nc2sc3c(c2C(=O)OC)CCCC3)c2nc3ccccc3nc21	77	-	69	-	63	63
CCOc1ccc2c(c1)c(N=NC(=N)N)c(O)n2C	78	-	-	-	-	-
O=C(NCc1cccs1)c1cnc2ccccn2c1=O	-	-	-	-	-	-
COc1cccc(/C=C/C(=O)Nc2ccccc2N2CCOCC2)c1	48	23	51	50	53	54
Cc1ccc(S(=O)(=O)N(C)CCCC(=O)NC(C)(C)C)cc1	-	-	-	-	-	-
CCn1nc(C(=O)OCC(=O)c2cc(C)n(Cc3cccs3)c2C)c2ccccc2c1=O	78	-	76	74	-	77
CC(C)NC(=O)C12CC3CC(C1)CC(n1cnc(Cl)n1)(C3)C2	121[activator]	-	-	-	-	-
CCOc1cc(NS(=O)(=O)c2ccc(NC(C)=O)cc2)c(OCC)cc1NC(=O)c1cccs1	-	-	-	-	-	-
COc1cc(NC(=O)COC(=O)/C=C/c2ccc(Cl)cc2Cl)cc(OC)c1	-	-	-	-	-	-
COc1cccc(C2CC(c3ccccc3)Nc3ncnn32)c1 (centres undefined)	123.0[activator]	-	-	-	-	-
NS(=O)(=O)c1ccc(Nc2nc(-c3ccc(F)cc3)cs2)cc1	-	-	-	-	-	-
O=C(c1nnsc1S(=O)(=O)c1ccc(Cl)cc1)N1CCOCC1	-	-	-	120[activator]	-	-
COc1ccc(S(=O)(=O)n2oc(=O)cc2-c2ccccc2)cc1	-	-	79	-	-	79
O=C(COC(=O)c1cccs1)NCC1CCCCC1	-	-	-	-	-	-
Cc1ccc(S(=O)(=O)N(C)C)cc1NC(=O)COC(=O)c1ccc(Cl)cc1	144[activator]	-	-	-	-	-
COc1cc2c(cc1NCc1ccccn1)oc1ccccc12	-	-	-	-	-	-
COc1ccc(CCNC(=O)COc2nncc3ccccc23)cc1	-	-	-	-	-	-
CCN(CC)S(=O)(=O)c1cc(NC(=O)CSc2nccn2C)ccc1C	-	-	-	-	-	-
CCCCNC(=O)c1cc([N+](=O)[O-])[nH]n1	127[activator]	-	-	-	-	-
CCn1cc(C(=O)N2CCN(c3ccccn3)CC2)c(=O)c2cc(S(=O)(=O)N(C)C3CCCCC3)ccc21	-	-	-	-	-	-
CNC(=S)NNC(=O)c1noc(C)c1C(=O)N1CCN(C(c2ccccc2)c2ccccc2)CC1	-	-	-	-	-	-
CC(=O)Nc1ccc(Nc2ccc3c4c(cc(=O)n3C)-c3ccccc3C(=O)c24)cc1	77	-	-	-	-	-
Cc1cccc(C)c1OCC(=O)Nc1ccc(N2CCOCC2)cc1	-	-	-	-	-	-
SMILES	Rac1 wt GTP bind	Rab7 wt GTP bind	Rab2A wt mod	Rac1 mut GTP	HRas wt GTP	Cdc42 wt GTP
O=C(COC(=O)C12CC3CC(CC(C3)C1)C2)Nc1nc2c(F)c(F)c(F)cc2s1	-	-	-	-	-	74
Cc1ccc(NC(=O)/C=C/c2ccc3c(c2)OCO3)cc1S(=O)(=O)N1CCOCC1	-	-	-	-	-	-
CC(C)(C)OC(=O)N[C@@H](Cc1ccccc1)c1nnc(S(=O)(=O)Cc2cccc(F)c2)o1	-	79	-	-	-	-
COCCn1c(N)c(N(Cc2ccccc2)C(=O)C2CCCC2)c(=O)[nH]c1=O	-	-	-	-	-	-
COc1cc([N+](=O)[O-])cc(/C=N/NC(=O)c2ccc(NC(=O)c3ccc(C)cc3)cc2)c1O	-	-	78	-	-	-
Cc1oc(-c2cccs2)nc1CN1CCN(Cc2ccc(F)c(F)c2)C(CCO)C1 (centres undefined)	-	-	-	-	-	-
N#CC(C#N)=C(Nc1ccc(F)cc1)SCc1cccc(Br)c1	134[activator]	-	-	-	-	127[activator]
Cc1nc(Nc2ccc(C(=O)O)cc2)nc(Nc2ccc(C(=O)O)cc2)c1[N+](=O)[O-]	62	-	55	77	60	55
O=C(Nc1ccc([N+](=O)[O-])cc1)c1cc(-c2ccccn2)nc2c(Cl)cccc12	-	-	-	-	-	-
O=C(N/N=C/c1c(O)n(-c2ccccc2Cl)c(=O)c2ccccc12)c1cccnc1	-	-	-	-	-	-
COc1cccc(Oc2nnnn2-c2ccccc2)c1	-	-	-	-	-	-
COc1ccc([N+](=O)[O-])cc1NC(=S)NC(NC(=O)Cc1ccc(OC)c(OC)c1)C(Cl)(Cl)Cl (centres undefined)	74	-	55	79	57	54
COc1cc(/C=C(\C#N)C(=O)NC2CCCCC2)ccc1OCc1ccc(C(=O)O)cc1	-	-	-	-	-	-
O=S1(=O)N=C(N=Nc2c(O)[nH]c3ccccc23)c2ccccc21	77	-	-	-	-	-
CCCc1cc(N2CCN(C(=O)c3ccco3)CC2)n2c(nc3ccccc32)c1C#N	-	-	79	-	-	-
COCCNC(=O)Cn1cc(C(=S)N2CCOCC2)c2ccccc21	-	-	-	-	-	-
COc1cc(NC(=O)c2cccs2)c(OC)cc1NC(=O)CCC(=O)Nc1ccc2ncccc2c1	74	-	71	-	72	71
COc1ccc(-c2c(C#N)c(N)nc3c2CCc2ccccc2-3)cc1OC	-	-	-	-	-	-
COc1cc(/C=N/NC(=O)CCN2CCN(c3ccccc3)CC2)cc(OC)c1OC	79.0	-	-	-	-	-
OC(c1ccc(OCc2ccccc2)cc1)c1nnc(-c2ccccc2)o1 (centres undefined)	74	-	-	78	-	75
COc1cccc(CNC(=O)CN2CCC(c3nc4ccc(C)cc4[nH]3)CC2)c1	-	-	-	-	-	-
CCCCn1c(O)c(/C=C/C=C/C=Nc2ccccc2)sc1=S	-	-	-	78	-	-
O=C(CSc1ncn[nH]1)N1CCOCC1	-	-	-	-	-	-
CCC(/C=C1\Sc2ccc(OC)cc2N1CC)=C\c1sc2ccc(OC)cc2[n+]1CCCS(=O)(=O)[O-]	-	-	-	-	-	-
CCOc1ccc2nc(NC(=O)CSc3nc(-c4ccccc4)c(C#N)c(=O)[nH]3)sc2c1	-	-	-	78	-	-
COc1cc(/C=C(/C#N)c2nc3ccccc3[nH]2)ccc1OCc1ccc(C(=O)O)o1	-	-	77	-	78	78
